# Laboratory results published in PubChem BioAssay (EPA / NIEHS).
# Several values for one entry are separate records, joined by “and”; a condition that tells them apart may be missing. Identical values can stand only once. Where a structure was tested more than once in an assay, its records may differ in their call. Activity calls are given as the source filed them. The calls were made as follows: active = hit-call score of the fitted dose curve at least 0.9, where 1 is the maximum; inactive = score below 0.9.
# Assays:
# [1] = ATG_M_61_CIS: Attagene CIS-FACTORIAL HepG2 Assay for M61 Transcription Factor (Internal Marker) (AID 2282937); conditions: HepG2 Attagene CIS-FACTORIAL M61 internal marker reporter; actives raise or lower the signal
# Summary of the method: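 Using transiently transfected HepG2 liver cells, reporter transcript levels were assessed 24 h post-dosing by RT-PCR and capillary electrophoresis. Changes in either direction were fitted relative to DMSO controls.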
# [2] = ATG_EGR_CIS: Attagene CIS-FACTORIAL HepG2 Assay for human Early Growth Response 1 (EGR1) (AID 2282938); conditions: HepG2 Attagene CIS-FACTORIAL EGR reporter mRNA; actives raise or lower the signal
# Summary of the method: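 Fluorescent capillary-electrophoresis signal of reporter cDNA fragments serves as read-out. HepG2 cells bear transiently transfected cis-promoter reporter units and are exposed 24 h; gain- or loss-of-signal is fitted against DMSO.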
# [3] = ATG_M_19_CIS: Attagene CIS-FACTORIAL HepG2 Assay for M19 Transcription Factor (Internal Marker) (AID 2282939); conditions: HepG2 Attagene CIS-FACTORIAL M19 internal marker reporter; actives raise or lower the signal
# Summary of the method: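 Background-control endpoint from a multiplexed HepG2 reporter panel. Cells carrying cis-regulated reporter constructs are treated 24 h, then reporter transcripts are amplified, fluorescently labelled and sized by capillary electrophoresis. DMSO defines baseline.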
# [4] = ATG_ERE_CIS: Attagene CIS-FACTORIAL HepG2 Assay for Estrogen Response Element (ERE) (AID 2282940); conditions: HepG2 ERE cis-reporter, Attagene RNA transcript; actives raise or lower the signal
# Summary of the method: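 Cells used were human hepatoma HepG2, transfected with multiple reporter transcription units under cis-regulatory promoters. Reporter mRNA, read 24 h post-dosing via fluorescent RT-PCR products on capillary electrophoresis, was fitted bidirectionally relative to DMSO.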
# [5] = target: Hepatocyte nuclear factor 3-beta (Homo sapiens) (UniProt Q9Y261); experiment: ATG_FoxA2_CIS: Attagene CIS-FACTORIAL HepG2 Assay for human Forkhead box A2 (FOXA2) (AID 2282942); conditions: HepG2 cis-reporter transcription factor activity, 24 h; actives raise or lower the signal
# Summary of the method: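 Fluorescence signal of reporter cDNA fragments, separated by capillary electrophoresis, reflects endogenous transcription factor activity in transfected HepG2 after 24 h. Both increases and decreases fitted against DMSO.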
# [6] = ATG_FoxO_CIS: Attagene CIS-FACTORIAL HepG2 Assay for human Forkhead box O (FoxO) (AID 2282943); conditions: HepG2 Attagene cis-reporter, FoxO element, mRNA; actives raise or lower the signal
# Summary of the method: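 24 h chemical exposure, HepG2 with transient cis-MRTU transfection. RNA extraction, oligo(dT) RT, reporter-specific PCR, primer-extension labelling, HpaI digestion, CE fragment analysis; bidirectional fit, DMSO baseline.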
# [7] = ATG_GATA_CIS: Attagene CIS-FACTORIAL HepG2 Assay for human GATA Binding Protein (AID 2282944); conditions: HepG2 GATA cis-element reporter, Attagene multiplex mRNA; actives raise or lower the signal
# Summary of the method: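 Endogenous transcription factor activity was captured through cis-promoter-driven reporters in transfected HepG2 cells. After 24 h exposure, reporter transcripts were quantified by RT-PCR with fluorescent capillary electrophoresis, and responses fitted both directions against DMSO.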
# [8] = ATG_GRE_CIS: Attagene CIS-FACTORIAL HepG2 Assay for human Glucocorticoid Response Elements (GRE) (AID 2282947); conditions: HepG2 GRE cis-reporter, Attagene multiplex mRNA; actives raise or lower the signal
# Summary of the method: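 Cells (HepG2) bearing transfected cis-promoter reporter transcription units were treated with chemical for 24 hours. Reporter mRNA was measured via RT-PCR with capillary electrophoresis, and activity was fitted in both directions relative to DMSO.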
# [9] = ATG_ISRE_CIS: Attagene CIS-FACTORIAL HepG2 Assay for human Interferon Regulatory Factor 1 (IRF1) binding to an Interferon-Stimulated Response Element (ISRE) (AID 2282948); conditions: HepG2 ISRE cis-reporter (Attagene), mRNA transcription readout; actives raise or lower the signal
# Summary of the method: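 Multiplexed mRNA reporter readout in human liver HepG2 cells: cis-element-driven reporters transfected, compound added for 24 h, transcripts amplified, fluorescently labelled and sized by capillary electrophoresis; curve fitting bidirectional against DMSO.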
# [10] = ATG_M_32_CIS: Attagene CIS-FACTORIAL HepG2 Assay for M32 Transcription Factor (Internal Marker) (AID 2282949); conditions: HepG2 Attagene cis-factorial M32 reporter, mRNA; actives raise or lower the signal;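 also: background control marker of the multiplexed CIS panel rather than a real target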
# Summary of the method: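 HepG2 human liver cells transiently transfected with cis-promoter-driven multiple reporter transcription units, dosed 24 h. Reporter mRNA quantified by RT-PCR, FAM-labelled primer extension, HpaI digest and capillary electrophoresis; bidirectional fit versus DMSO baseline.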
# [11] = ATG_M_06_CIS: Attagene CIS-FACTORIAL HepG2 Assay for M06 Transcription Factor (Internal Marker) (AID 2282950); conditions: HepG2 Attagene CIS-FACTORIAL M06 internal marker reporter; actives raise or lower the signal
# Summary of the method: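 Steps: transfect HepG2 with multiplexed cis-element reporter constructs; dose chemical 24 h; extract RNA with DNase treatment; reverse-transcribe, PCR-amplify, 6-FAM label, HpaI digest; separate fragments by capillary electrophoresis. Activity fitted both directions versus DMSO.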
# [12] = target: Hypoxia-inducible factor 1-alpha (Homo sapiens) (UniProt Q16665); experiment: ATG_HIF1a_CIS: Attagene CIS-FACTORIAL HepG2 Assay for human Hypoxia Inducible Factor 1 (HIF1A) (AID 2282951); conditions: HepG2 Attagene cis-factorial HIF1a reporter transcription; actives raise or lower the signal
# Summary of the method: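 Endogenous-TF cis reporter readout, human HepG2 cells, 24 h incubation; mRNA detected via RT-PCR and capillary electrophoresis fluorescence; DMSO-normalised bidirectional fitting.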
# [13] = target: Hepatocyte nuclear factor 6 (Homo sapiens) (UniProt Q9UBC0); experiment: ATG_HNF6_CIS: Attagene CIS-FACTORIAL HepG2 Assay for human Hepatocyte Nuclear Factor 6 (HNF6) (AID 2282952); conditions: HepG2 Attagene cis-factorial HNF6 reporter transcription; actives raise or lower the signal
# Summary of the method: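 Endogenous factor activity read in transiently transfected HepG2 via promoter-regulated reporter transcripts. RNA harvested 24 h post-dosing, reverse-transcribed, PCR-amplified, FAM-labelled, HpaI-digested and resolved by capillary electrophoresis; fitted in both directions against DMSO.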
# [14] = target: Heat shock factor protein 1 (Homo sapiens) (UniProt Q00613); experiment: ATG_HSE_CIS: Attagene CIS-FACTORIAL HepG2 Assay for human Heat Shock Transcription Factor 1 (HSE) (AID 2282953); conditions: HepG2 HSE cis-reporter, Attagene RNA transcription; actives raise or lower the signal
# Summary of the method: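 Cells were transfected with cis-element-driven reporter constructs, dosed for 24 h, then total RNA was reverse-transcribed and reporter cDNA amplified, FAM-labelled and digested with HpaI. Fragments were resolved by capillary electrophoresis; gain or loss was fitted against DMSO.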
# [15] = ATG_MRE_CIS: Attagene CIS-FACTORIAL HepG2 Assay for human Metal Responsive Element (MRE) (AID 2282954); conditions: HepG2 MRE cis-reporter transcription, Attagene multiplex; actives raise or lower the signal
# Summary of the method: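 Cells were transfected with cis-promoter reporter transcription units, then dosed for 24 h. RNA was reverse-transcribed, amplified, fluorescently labelled and resolved by capillary electrophoresis, and activity was fitted in both directions relative to DMSO.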
# [16] = ATG_PBREM_CIS: Attagene CIS-FACTORIAL HepG2 Assay for human Phenobarbital-responsive Enhancer Module (PBREM) (AID 2282955); conditions: HepG2 PBREM cis-reporter, Attagene multiplexed transcription; actives raise or lower the signal
# Summary of the method: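 Readout: reporter mRNA, fluorescent RT-PCR fragments separated by capillary electrophoresis. System: HepG2 transiently transfected with cis-regulated reporter units. Exposure: 24 h. Analysis: bidirectional, DMSO baseline.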
# [17] = target: Paired box protein Pax-6 (Homo sapiens) (UniProt P26367); experiment: ATG_Pax6_CIS: Attagene CIS-FACTORIAL HepG2 Assay for human Paired Box 6 (PAX6) (AID 2282956); conditions: HepG2 CIS-FACTORIAL PAX6 reporter transcription, RNA readout; actives raise or lower the signal
# Summary of the method: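 Fluorescent RT-PCR products separated by capillary electrophoresis report PAX6-linked promoter mRNA in HepG2 cells 24 h post-dose. Curves fitted bidirectionally, DMSO as negative control.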
# [18] = ATG_GLI_CIS: Attagene CIS-FACTORIAL HepG2 Assay for human Zinc Finger Protein GLI1 (AID 2282945); conditions: HepG2, Attagene cis-factorial reporter mRNA, GLI element; actives raise or lower the signal
# Summary of the method: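 HepG2 cells transiently transfected with cis-promoter multiplexed reporter units report endogenous transcription factor activity. After 24 h chemical exposure, reporter mRNA was quantified by RT-PCR, 6-FAM labelling, HpaI digestion and capillary electrophoresis, with bidirectional fitting against DMSO.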
# [19] = target: Bile acid receptor (Homo sapiens) (UniProt Q96RI1); experiment: ATG_IR1_CIS: Attagene CIS-FACTORIAL HepG2 Assay for human Nuclear Receptor Subfamily 1 Group H Member 4 (NR1H4), IR1 submotif (AID 2282946); conditions: IR1 reporter transcription, actives raise or lower the signal
# Summary of the method: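 Readout: reporter transcript levels by RT-PCR with fluorescent capillary electrophoresis, from HepG2 cells transiently transfected with multiplexed cis-regulated reporters and dosed 24 h. Gain- or loss-of-signal fitted versus DMSO negative control.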
# [20] = ATG_Ets_CIS: Attagene CIS-FACTORIAL HepG2 Assay for human Erythroblast Transformation Specific (ETS) (AID 2282941); conditions: HepG2 ETS cis-reporter transcription, actives raise or lower the signal
# Summary of the method: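 Cis-regulated reporter mRNA induction in HepG2 (transient transfection), 24 h exposure, RT-PCR plus capillary electrophoresis detection; DMSO serves as negative control and baseline.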
# Sequence of Hepatocyte nuclear factor 3-beta (Homo sapiens) (Q9Y261 whole entry, looked up, the tested form may be a part): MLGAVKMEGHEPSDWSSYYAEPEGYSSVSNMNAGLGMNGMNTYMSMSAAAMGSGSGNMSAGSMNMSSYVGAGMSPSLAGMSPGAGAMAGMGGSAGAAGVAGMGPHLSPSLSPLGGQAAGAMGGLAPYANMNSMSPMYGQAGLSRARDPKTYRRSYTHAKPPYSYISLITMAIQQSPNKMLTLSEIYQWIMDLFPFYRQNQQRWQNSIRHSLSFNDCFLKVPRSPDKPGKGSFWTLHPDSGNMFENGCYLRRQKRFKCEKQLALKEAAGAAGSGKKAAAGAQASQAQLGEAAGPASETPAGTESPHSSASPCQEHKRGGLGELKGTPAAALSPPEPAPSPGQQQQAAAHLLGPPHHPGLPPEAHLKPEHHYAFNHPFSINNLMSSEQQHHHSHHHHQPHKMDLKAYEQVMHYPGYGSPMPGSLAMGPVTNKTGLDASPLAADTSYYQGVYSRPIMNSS
# Sequence of Hypoxia-inducible factor 1-alpha (Homo sapiens) (Q16665 whole entry, looked up): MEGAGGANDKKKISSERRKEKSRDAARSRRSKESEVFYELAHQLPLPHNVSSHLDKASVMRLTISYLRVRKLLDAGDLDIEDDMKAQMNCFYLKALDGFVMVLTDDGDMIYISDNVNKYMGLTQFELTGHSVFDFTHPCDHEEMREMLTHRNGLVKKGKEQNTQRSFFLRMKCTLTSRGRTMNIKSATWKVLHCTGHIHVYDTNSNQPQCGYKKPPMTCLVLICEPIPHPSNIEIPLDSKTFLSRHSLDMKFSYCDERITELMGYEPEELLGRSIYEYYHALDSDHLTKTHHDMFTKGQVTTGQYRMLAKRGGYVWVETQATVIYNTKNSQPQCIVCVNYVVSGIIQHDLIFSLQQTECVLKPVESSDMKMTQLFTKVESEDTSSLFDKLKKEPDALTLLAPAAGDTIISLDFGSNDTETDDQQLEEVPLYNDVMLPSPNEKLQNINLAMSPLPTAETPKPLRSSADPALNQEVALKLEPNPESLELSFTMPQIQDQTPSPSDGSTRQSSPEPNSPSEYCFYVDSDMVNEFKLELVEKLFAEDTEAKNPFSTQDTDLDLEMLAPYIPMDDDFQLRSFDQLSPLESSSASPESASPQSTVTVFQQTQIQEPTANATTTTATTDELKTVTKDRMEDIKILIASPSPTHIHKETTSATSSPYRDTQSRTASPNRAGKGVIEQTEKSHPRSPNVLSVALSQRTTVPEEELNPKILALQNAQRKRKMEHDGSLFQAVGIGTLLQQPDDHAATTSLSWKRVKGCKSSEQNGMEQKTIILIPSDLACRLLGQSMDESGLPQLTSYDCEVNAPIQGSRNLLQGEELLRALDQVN
# Sequence of Heat shock factor protein 1 (Homo sapiens) (Q00613 whole entry, looked up, the tested form may be a part): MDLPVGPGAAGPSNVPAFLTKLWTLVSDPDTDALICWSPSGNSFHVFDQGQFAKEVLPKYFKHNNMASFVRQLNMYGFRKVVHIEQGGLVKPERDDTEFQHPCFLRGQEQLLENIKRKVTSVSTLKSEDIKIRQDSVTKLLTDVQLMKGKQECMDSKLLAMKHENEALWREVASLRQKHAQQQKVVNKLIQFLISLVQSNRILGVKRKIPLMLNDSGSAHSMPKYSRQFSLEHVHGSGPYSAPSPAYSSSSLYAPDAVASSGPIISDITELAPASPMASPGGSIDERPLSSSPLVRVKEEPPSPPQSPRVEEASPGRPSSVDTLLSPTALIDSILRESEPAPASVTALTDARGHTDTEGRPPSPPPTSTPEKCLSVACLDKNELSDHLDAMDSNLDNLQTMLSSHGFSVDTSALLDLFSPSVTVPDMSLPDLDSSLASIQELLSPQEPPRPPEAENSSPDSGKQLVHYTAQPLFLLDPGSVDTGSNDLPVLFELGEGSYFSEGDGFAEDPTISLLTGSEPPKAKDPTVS
# Sequence of Paired box protein Pax-6 (Homo sapiens) (P26367 whole entry, looked up): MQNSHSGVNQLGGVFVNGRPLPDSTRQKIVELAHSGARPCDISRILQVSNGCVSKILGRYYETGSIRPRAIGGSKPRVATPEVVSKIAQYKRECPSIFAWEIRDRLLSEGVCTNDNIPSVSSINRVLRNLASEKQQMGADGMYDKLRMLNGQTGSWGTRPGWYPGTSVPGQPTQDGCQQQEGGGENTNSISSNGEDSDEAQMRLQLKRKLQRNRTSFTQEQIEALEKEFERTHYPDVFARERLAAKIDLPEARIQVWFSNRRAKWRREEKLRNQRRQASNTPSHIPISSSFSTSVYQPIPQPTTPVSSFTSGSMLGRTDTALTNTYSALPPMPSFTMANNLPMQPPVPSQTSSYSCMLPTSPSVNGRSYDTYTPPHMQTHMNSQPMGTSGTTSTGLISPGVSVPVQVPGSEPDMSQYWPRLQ
# Sequence of Bile acid receptor (Homo sapiens) (Q96RI1 whole entry, looked up): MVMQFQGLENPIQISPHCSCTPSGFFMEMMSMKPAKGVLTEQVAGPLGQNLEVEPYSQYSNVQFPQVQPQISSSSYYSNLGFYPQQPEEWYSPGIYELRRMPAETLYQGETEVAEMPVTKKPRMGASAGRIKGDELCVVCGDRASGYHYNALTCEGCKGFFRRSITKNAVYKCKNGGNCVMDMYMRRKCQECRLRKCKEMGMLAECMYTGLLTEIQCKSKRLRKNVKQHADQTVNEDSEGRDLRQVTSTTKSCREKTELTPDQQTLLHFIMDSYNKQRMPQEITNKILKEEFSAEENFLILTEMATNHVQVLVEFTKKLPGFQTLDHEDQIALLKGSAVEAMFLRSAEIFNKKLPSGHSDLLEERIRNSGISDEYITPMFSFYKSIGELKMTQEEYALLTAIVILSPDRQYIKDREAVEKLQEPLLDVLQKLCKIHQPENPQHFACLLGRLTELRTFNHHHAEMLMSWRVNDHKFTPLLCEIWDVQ
# Sequence of Hepatocyte nuclear factor 6 (Homo sapiens) (Q9UBC0 whole entry, looked up): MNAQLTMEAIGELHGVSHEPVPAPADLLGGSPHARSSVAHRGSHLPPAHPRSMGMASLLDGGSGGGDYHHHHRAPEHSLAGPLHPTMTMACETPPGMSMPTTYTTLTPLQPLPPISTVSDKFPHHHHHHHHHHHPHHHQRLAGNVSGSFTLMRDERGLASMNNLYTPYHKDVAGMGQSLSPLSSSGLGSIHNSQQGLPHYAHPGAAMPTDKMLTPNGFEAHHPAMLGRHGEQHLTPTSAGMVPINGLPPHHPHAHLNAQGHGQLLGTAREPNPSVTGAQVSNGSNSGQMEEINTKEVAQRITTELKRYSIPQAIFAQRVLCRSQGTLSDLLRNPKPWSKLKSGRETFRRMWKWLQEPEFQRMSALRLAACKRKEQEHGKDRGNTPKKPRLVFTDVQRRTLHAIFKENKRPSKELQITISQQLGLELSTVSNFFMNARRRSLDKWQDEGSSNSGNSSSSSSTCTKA
structure (smiles),measurement,setting,value
COCCO,outcome,[1],inactive
same,outcome,[2],inactive
same,outcome,[3],inactive
same,outcome,[4],inactive
same,outcome,[5],inactive
same,outcome,[6],inactive
same,outcome,[7],inactive
same,outcome,[8],inactive
same,outcome,[9],inactive
same,outcome,[10],inactive
same,outcome,[11],inactive
same,outcome,[12],inactive
same,outcome,[13],inactive
same,outcome,[14],inactive
same,outcome,[15],inactive
same,outcome,[16],inactive
same,outcome,[17],inactive
S=C(S)NCCNC(=S)S.[Mn+2].[S-]C([S-])=NCCN=C([S-])[S-].[Zn+2],outcome,[1],inactive
same,AC50,[2],16.2 µM (active) and 16.5 µM (active) and 3.53 µM (active)
same,outcome,[2],inactive
same,outcome,[3],inactive
same,outcome,[5],inactive
same,outcome,[7],inactive
same,outcome,[8],inactive
same,AC50,[9],9.92 µM (active) and 10.9 µM (active) and 50 µM (active)
same,outcome,[9],inactive
same,outcome,[10],inactive
same,outcome,[11],inactive
same,AC50,[12],18.3 µM (active) and 976 nM (active)
same,outcome,[12],inactive
same,outcome,[13],inactive
same,outcome,[14],inactive
same,AC50,[17],9.92 µM (active) and 15 µM (active) and 12 µM (active)
same,outcome,[17],inactive
O=C(Nc1ccc([N+](=O)[O-])cc1Cl)c1cc(Cl)ccc1O,outcome,[1],inactive
same,AC50,[2],894 nM (active)
same,outcome,[3],inactive
same,outcome,[4],inactive
same,outcome,[5],inactive
same,outcome,[7],inactive
same,outcome,[18],inactive
same,outcome,[19],inactive
same,outcome,[8],inactive
same,outcome,[9],inactive
same,outcome,[10],inactive
same,outcome,[11],inactive
same,outcome,[13],inactive
same,outcome,[14],inactive
same,AC50,[15],947 nM (active)
same,AC50,[16],700 nM (active)
same,outcome,[17],inactive
CCCN(CCC)C(=O)SCC,outcome,[1],inactive
same,outcome,[2],inactive
same,outcome,[3],inactive
same,outcome,[4],inactive
same,outcome,[20],inactive
same,outcome,[5],inactive
same,outcome,[6],inactive
same,outcome,[7],inactive
same,outcome,[18],inactive
same,outcome,[8],inactive
same,outcome,[9],inactive
same,outcome,[10],inactive
same,outcome,[11],inactive
same,outcome,[12],inactive
same,outcome,[13],inactive
same,outcome,[14],inactive
same,outcome,[16],inactive
same,outcome,[17],inactive
COc1nc(C)nc(NC(=O)NS(=O)(=O)c2ccccc2OCCCl)n1,outcome,[1],inactive
same,outcome,[2],inactive
same,outcome,[3],inactive
same,outcome,[4],inactive
same,outcome,[5],inactive
same,outcome,[6],inactive
same,outcome,[7],inactive
same,AC50,[19],8660 nM (active)
same,outcome,[19],inactive
same,outcome,[8],inactive
same,outcome,[9],inactive
same,outcome,[10],inactive
same,outcome,[11],inactive
same,outcome,[12],inactive
same,outcome,[13],inactive
same,outcome,[14],inactive
same,outcome,[16],inactive
same,outcome,[17],inactive
C[C@]12CC[C@@H]3c4ccc(O)cc4C[C@@H](CCCCCCCCCS(=O)CCCC(F)(F)C(F)(F)F)[C@H]3[C@@H]1CC[C@@H]2O (stereo not given in full),outcome,[1],inactive
same,outcome,[2],inactive
same,outcome,[3],inactive
same,outcome,[4],inactive
same,outcome,[20],inactive
same,outcome,[5],inactive
same,outcome,[6],inactive
same,outcome,[7],inactive
same,outcome,[19],inactive
same,outcome,[8],inactive
same,outcome,[9],inactive
same,outcome,[10],inactive
same,outcome,[11],inactive
same,outcome,[12],inactive
same,outcome,[13],inactive
same,outcome,[14],inactive
same,AC50,[16],376 nM (active)
same,outcome,[16],inactive
same,outcome,[17],inactive
O=C(O)c1ccccc1,outcome,[1],inactive
same,outcome,[2],inactive
same,outcome,[3],inactive
same,outcome,[4],inactive
same,outcome,[20],inactive
same,outcome,[5],inactive
same,outcome,[7],inactive
same,outcome,[9],inactive
same,outcome,[10],inactive
same,outcome,[11],inactive
same,outcome,[12],inactive
same,outcome,[13],inactive
same,outcome,[16],inactive
same,outcome,[17],inactive
